The full data set covers some 8,800 targets. This sample favours those with a hit. About 0.5% of all pairs of compound and target were hits.
Compound: CCn1c(C(=O)N(C2CC2)C2CC2)cc2c3c(ncn3C)c(Nc3cc(C)n(C)n3)nc21
Test: log2 fold change, soluble protein after heating vs DMSO (PISA); higher = thermal stabilisation; K562 lysate, 10 uM; active = over 0.2 and 3.5 SD of the protein, either way, in both replicates (recomputed)
Method in brief: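 Quantification was by TMTpro 16plex LC-MS/MS with equalised channel sums, applied to the supernatant after 21,000xg for 90 min. Samples were crude K562 extract at 1 mg/mL protein in PBS pH 7.4 with 1 mM MgCl2, treated with 10 μM compound for 30 min, heated for 3 min across 48°C-58°C, pooled and brought to 0.5% NP-40 at 4°C. Values are log-two fold changes in thermal stability relative to solvent controls, from duplicates.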

Chain of UniProt Q96RQ3 (Q96RQ3 whole entry, looked up): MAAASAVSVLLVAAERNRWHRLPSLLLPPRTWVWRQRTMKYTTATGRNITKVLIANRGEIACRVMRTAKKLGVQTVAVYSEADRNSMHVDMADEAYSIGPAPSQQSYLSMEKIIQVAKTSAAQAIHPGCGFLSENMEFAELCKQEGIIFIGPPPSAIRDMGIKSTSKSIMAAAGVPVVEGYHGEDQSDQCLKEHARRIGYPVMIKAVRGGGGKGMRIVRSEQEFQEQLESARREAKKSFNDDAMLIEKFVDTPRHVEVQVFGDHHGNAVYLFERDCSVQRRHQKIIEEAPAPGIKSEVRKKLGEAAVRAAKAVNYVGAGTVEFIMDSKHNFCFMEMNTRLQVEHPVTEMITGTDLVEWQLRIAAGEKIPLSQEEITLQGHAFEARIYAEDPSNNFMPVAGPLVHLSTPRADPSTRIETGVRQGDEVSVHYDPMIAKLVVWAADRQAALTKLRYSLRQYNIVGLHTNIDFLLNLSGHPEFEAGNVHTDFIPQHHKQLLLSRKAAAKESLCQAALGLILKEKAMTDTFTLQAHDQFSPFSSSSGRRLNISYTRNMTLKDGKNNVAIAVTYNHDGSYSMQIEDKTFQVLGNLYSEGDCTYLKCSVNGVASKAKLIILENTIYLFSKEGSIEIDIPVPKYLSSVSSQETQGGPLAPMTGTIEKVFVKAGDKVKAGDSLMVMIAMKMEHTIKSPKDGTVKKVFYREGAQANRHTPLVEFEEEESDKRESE
Chain of UniProt Q9H0B6 (Q9H0B6 whole entry, looked up): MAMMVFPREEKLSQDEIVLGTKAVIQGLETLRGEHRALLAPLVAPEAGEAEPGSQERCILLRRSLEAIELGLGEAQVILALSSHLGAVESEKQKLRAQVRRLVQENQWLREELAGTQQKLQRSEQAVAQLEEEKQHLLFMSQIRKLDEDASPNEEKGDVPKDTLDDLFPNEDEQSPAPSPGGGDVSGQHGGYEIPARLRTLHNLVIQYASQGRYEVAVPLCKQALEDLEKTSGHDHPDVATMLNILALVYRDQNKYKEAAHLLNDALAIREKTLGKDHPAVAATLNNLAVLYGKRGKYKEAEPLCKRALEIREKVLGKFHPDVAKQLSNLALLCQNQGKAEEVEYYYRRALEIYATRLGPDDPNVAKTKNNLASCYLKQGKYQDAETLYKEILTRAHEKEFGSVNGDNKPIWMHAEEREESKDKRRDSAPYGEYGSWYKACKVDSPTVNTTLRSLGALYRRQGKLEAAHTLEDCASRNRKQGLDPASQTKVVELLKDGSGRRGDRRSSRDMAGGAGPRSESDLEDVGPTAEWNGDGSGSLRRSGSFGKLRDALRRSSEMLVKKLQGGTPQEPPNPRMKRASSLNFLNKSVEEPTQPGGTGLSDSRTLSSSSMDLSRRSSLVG
Chain of UniProt Q8NE86 (Q8NE86 whole entry, looked up): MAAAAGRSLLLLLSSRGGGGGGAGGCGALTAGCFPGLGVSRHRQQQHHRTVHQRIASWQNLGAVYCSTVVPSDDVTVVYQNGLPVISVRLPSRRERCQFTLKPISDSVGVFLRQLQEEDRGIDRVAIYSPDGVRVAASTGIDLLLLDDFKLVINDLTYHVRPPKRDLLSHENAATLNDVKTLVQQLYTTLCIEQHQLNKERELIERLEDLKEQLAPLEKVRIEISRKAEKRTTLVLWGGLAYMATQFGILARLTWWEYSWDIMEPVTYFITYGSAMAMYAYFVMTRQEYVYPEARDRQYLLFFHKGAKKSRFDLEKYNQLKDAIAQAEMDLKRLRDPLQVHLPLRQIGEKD
Chain of UniProt O94822 (O94822 whole entry, looked up): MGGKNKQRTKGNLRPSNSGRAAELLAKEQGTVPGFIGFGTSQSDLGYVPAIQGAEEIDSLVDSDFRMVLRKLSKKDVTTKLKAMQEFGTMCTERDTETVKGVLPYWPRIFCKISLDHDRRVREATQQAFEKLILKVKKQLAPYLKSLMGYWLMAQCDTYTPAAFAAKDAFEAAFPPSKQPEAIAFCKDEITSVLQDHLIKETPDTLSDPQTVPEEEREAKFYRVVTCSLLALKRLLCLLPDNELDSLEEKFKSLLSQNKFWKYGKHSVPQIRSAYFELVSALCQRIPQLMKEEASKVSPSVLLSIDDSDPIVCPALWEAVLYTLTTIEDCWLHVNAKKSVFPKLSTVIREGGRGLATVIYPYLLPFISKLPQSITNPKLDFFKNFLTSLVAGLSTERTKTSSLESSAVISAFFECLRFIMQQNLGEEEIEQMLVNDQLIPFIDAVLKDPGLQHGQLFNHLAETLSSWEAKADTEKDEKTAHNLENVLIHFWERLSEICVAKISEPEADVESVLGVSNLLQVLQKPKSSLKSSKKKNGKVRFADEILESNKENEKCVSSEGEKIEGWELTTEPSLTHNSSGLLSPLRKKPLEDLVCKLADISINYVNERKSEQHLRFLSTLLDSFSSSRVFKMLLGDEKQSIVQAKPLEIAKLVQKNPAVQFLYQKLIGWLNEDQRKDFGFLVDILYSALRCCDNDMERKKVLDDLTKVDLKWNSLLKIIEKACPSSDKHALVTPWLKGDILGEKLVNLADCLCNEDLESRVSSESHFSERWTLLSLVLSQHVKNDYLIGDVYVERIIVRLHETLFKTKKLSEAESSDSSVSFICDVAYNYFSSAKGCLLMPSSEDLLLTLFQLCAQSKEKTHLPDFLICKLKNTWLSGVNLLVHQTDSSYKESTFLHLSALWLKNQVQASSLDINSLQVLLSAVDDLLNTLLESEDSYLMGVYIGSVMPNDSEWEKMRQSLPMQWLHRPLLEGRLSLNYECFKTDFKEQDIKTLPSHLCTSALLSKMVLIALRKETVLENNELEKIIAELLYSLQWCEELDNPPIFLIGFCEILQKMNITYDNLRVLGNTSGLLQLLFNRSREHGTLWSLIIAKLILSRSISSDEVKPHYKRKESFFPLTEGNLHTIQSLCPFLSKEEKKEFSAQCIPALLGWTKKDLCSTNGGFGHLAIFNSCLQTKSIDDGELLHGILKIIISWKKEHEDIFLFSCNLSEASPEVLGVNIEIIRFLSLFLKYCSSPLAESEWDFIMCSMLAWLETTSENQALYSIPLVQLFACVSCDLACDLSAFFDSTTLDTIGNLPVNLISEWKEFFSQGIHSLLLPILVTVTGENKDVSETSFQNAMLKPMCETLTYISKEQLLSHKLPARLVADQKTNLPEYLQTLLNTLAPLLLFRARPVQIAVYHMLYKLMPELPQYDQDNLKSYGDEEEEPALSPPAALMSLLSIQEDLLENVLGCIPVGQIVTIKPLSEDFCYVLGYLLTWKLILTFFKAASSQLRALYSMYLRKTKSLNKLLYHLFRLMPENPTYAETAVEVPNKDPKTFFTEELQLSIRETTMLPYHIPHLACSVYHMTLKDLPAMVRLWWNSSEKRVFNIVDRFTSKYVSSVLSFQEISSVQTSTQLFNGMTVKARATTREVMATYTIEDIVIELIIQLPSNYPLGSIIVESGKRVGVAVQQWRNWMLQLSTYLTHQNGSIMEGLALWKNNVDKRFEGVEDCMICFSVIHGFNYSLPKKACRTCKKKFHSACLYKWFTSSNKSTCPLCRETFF
Chain of UniProt Q9BW19 (Q9BW19 whole entry, looked up): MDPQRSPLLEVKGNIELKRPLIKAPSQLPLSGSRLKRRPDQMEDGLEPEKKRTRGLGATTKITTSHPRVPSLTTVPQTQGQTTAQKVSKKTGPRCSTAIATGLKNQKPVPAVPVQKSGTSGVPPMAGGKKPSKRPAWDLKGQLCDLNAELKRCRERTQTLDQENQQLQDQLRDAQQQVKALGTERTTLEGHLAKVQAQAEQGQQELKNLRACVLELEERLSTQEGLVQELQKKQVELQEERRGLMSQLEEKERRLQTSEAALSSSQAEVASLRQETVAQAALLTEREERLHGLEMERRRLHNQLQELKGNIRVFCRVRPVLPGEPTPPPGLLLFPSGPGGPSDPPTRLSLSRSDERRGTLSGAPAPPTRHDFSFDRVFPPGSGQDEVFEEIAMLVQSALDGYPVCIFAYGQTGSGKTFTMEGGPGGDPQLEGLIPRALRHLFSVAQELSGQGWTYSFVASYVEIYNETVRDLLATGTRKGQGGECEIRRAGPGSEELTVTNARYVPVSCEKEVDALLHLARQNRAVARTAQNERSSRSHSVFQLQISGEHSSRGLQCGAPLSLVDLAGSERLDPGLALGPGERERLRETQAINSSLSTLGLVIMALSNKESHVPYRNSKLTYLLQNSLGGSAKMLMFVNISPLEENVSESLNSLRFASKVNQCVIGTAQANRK
Chain of UniProt P28838 (P28838 whole entry, looked up): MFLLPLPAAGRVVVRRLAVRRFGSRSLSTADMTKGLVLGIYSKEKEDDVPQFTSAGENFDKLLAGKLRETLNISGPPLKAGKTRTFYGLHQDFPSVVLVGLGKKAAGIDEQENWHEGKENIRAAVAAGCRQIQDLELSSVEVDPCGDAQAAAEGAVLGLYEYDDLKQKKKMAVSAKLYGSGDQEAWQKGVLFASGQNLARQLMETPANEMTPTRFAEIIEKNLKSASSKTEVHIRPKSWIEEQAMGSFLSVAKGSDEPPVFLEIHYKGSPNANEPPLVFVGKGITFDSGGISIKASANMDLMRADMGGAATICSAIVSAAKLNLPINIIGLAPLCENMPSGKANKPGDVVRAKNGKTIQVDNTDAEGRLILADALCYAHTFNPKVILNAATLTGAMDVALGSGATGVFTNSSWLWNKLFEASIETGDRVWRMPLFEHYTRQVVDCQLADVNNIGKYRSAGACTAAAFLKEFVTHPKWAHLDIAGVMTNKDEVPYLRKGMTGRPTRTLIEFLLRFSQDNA
Chain of UniProt Q96G25 (Q96G25 whole entry, looked up): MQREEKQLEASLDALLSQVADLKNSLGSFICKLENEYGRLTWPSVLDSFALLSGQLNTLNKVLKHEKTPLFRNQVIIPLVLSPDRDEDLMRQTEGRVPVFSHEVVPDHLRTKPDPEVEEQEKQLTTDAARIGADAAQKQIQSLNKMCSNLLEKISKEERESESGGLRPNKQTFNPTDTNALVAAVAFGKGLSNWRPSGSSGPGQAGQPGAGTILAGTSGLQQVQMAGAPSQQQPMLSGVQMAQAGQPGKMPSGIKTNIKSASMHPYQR

log2 fold change, inactive:
MED16 (UniProt Q9Y2X0) 0.056
LAP3 (UniProt P28838) -0.095
LUZP1 (UniProt Q86V48) 0.012
KSR1 (UniProt Q8IVT5) 0.009
LTN1 isoform 3 (UniProt O94822) -0.004
MAP2K3 isoform 3 (UniProt P46734) -0.063
MRPL46 (UniProt Q9H2W6) 0.064
MCU (UniProt Q8NE86) -0.049
KIF14 (UniProt Q15058) -0.005
KIF15 (UniProt Q9NS87) 0.036
MAP3K4 (UniProt Q9Y6R4) 0.012
LIMS1 isoform 3 (UniProt P48059) -0.002
KIF11 (UniProt P52732) 0.025
KIFC1 (UniProt Q9BW19) -0.031
MAT2B (UniProt Q9NZL9) -0.015
MFF isoform 2 (UniProt Q9GZY8) 0.035
KPNA2 (UniProt P52292) 0.004
MED8 isoform 2 (UniProt Q96G25) 0.013
MAPK8 isoform 3 (UniProt P45983) -0.005
MGST3 (UniProt O14880) 0.006
KIF4A (UniProt O95239) 0.003
MPP1 (UniProt Q00013) -0.011
MAP4 (UniProt E7EVA0) -0.141
LARS2 (UniProt Q15031) 0.061
LIMK2 isoform 3 (UniProt P53671) -0.046
KPNA4 (UniProt O00629) -0.022
MAP7D3 (UniProt Q8IWC1) 0.029
METTL7A (UniProt Q9H8H3) -0.018
LYN (UniProt P07948) 0.004
LUC7L (UniProt Q9NQ29) -0.004
LYSMD3 (UniProt Q7Z3D4) -0.013
KRR1 (UniProt Q13601) 0.023
METTL2A (UniProt Q96IZ6) -0.011
MARK3 (UniProt P27448) 0.005
MLH1 (UniProt P40692) 0.014
KLC2 (UniProt Q9H0B6) -0.009
MCCC1 (UniProt Q96RQ3) -0.025
MAPK3 (UniProt P27361) -0.031
MITD1 (UniProt Q8WV92) -0.031

Reference: the supplement of paper PMC10849652
